Data reported in PubChem BioAssay (EPA / NIEHS).
Calls of active or inactive are those of the source. Rule for the calls: active = hit-call score of the fitted dose curve at least 0.9, where 1 is the maximum; inactive = score below 0.9.

The compounds below were run on Glutathione S-Transferase (GSTA2), GSTA2 (gene 2939) (assay: LTEA_HepaRG_GSTA2: Life Technologies and Expression Analysis (LTEA) Assay for Glutathione S-Transferase (GSTA2) using HepaRG (AID 2283497)). Conditions: mRNA level, 48 h; actives raise or lower the signal.
Outline: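 Human HepaRG cells, plated 48 h, then exposed in serum-free induction medium for 48 h to eight half-log concentrations up to 100 uM in 0.5% DMSO, duplicate. GSTA2 mRNA by qRT-PCR, normalized to ACTB/GAPDH/POLR2A; bidirectional fit versus DMSO.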

SMILES | AC50 | outcome
CC[C@H](c1ccc(O)cc1)[C@@H](CC)c1ccc(O)cc1 | 87.3 µM (active) | 
NC(=O)N1C(=O)C(C(=O)c2cc(Cl)cs2)c2cc(F)c(Cl)cc21 (stereo not drawn) | 19.5 µM (active) | 
CN1CCC[C@H]1c1cccnc1 |  | inactive
C#C[C@]1(O)CC[C@H]2[C@@H]3CCC4=CC(=O)CC[C@@H]4[C@H]3CC[C@@]21C | 6.05 µM (active) | 
COc1ccc([N+](=O)[O-])cc1N |  | inactive
CCCCCCCCCCCCN1CCCC1=O |  | inactive
O=C(OCCOCCOC(=O)c1ccccc1)c1ccccc1 |  | inactive
Oc1cccc(O)c1 |  | inactive
CCCCCCCCOC(=O)CCCCCCCCC(=O)OCCCCCCCC |  | inactive
COCC(C)O (stereo not drawn) |  | inactive
OC1CCC(C2CCCCC2)CC1 (stereo not drawn) |  | inactive
O=C(O)c1ccccc1C(c1ccc(O)cc1)c1ccc(O)cc1 |  | inactive
CCCCCCCCCCCCc1ccccc1S(=O)(=O)O | 80.3 µM (active) | 
NC(=O)N(O)[C@@H]1C=C[C@H](Oc2cccc(Oc3ccc(F)cc3)c2)C1 | 51 µM (active) | 
C=C(C)C(=O)OCCC(F)(F)C(F)(F)C(F)(F)C(F)(F)C(F)(F)C(F)(F)F |  | inactive
c1ccc2c(c1)Cc1ccccc1-2 |  | inactive

SMILES | AC50 | outcome
COCC(C)OCC(C)O (stereo not drawn) |  | inactive
N#C[C@@H]1CC(F)(F)CN1C(=O)CNC1CC2CCC(C1)N2c1ncccn1 (stereo partly drawn) |  | inactive
CCCOC(=O)c1ccc(O)cc1 |  | inactive
CCCCC(CC)COC(=O)CCCCC(=O)OCC(CC)CCCC (stereo not drawn) |  | inactive
O=C(O)Cc1cc(I)c(Oc2cc(I)c(O)c(I)c2)c(I)c1 | 56.7 µM (active) | 
CCCCOCCO |  | inactive
COC(=O)CCCCC(=O)OC |  | inactive
CC(C)CCCCCCOC(=O)CCCCC(=O)OCCCCCCC(C)C |  | inactive
O=c1c(-c2ccc(O)cc2)coc2cc(O)ccc12 |  | inactive
CCCCCCC(=O)O |  | inactive
CC1=C(/C=C/C(C)=C/C=C/C(C)=C/C(=O)O)C(C)(C)CCC1 | 5.61 µM (active) | 
CC#C[C@]1(O)CC[C@H]2[C@@H]3CCC4=CC(=O)CCC4=C3[C@@H](c3ccc(N(C)C)cc3)C[C@@]21C | 71.5 µM (active) | 
CC(=O)CC(C)(C)O |  | inactive
CC(C)(C)CC(C)(C)c1ccc(O)c(-n2nc3ccccc3n2)c1 |  | inactive
CCC(C)(C)C1CCC(O)CC1 (stereo not drawn) |  | inactive

Each compound was assayed on Glutamate-cysteine ligase catalytic (GCLC), GCLC (gene 2729) (assay: LTEA_HepaRG_GCLC: Life Technologies and Expression Analysis (LTEA) Assay for Glutamate-cysteine ligase catalytic (GCLC) using HepaRG (AID 2283498)). Conditions: mRNA level, 48 h; actives raise or lower the signal.
Outline: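 Differentiated human HepaRG cells, plated 48 h then switched to serum-free induction medium, were exposed in duplicate for 48 h to 8 half-log concentrations topping at 100 uM in 0.5% DMSO. GCLC mRNA was quantified by qRT-PCR against ACTB, GAPDH and POLR2A.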

SMILES | AC50 | outcome
CC[C@H](c1ccc(O)cc1)[C@@H](CC)c1ccc(O)cc1 | 79.8 µM (active) | 
NC(=O)N1C(=O)C(C(=O)c2cc(Cl)cs2)c2cc(F)c(Cl)cc21 (stereo not drawn) | 34.1 µM (active) | 
CN1CCC[C@H]1c1cccnc1 |  | inactive
C#C[C@]1(O)CC[C@H]2[C@@H]3CCC4=CC(=O)CC[C@@H]4[C@H]3CC[C@@]21C |  | inactive
COc1ccc([N+](=O)[O-])cc1N |  | inactive
CCCCCCCCCCCCN1CCCC1=O |  | inactive
O=C(OCCOCCOC(=O)c1ccccc1)c1ccccc1 |  | inactive
Oc1cccc(O)c1 |  | inactive
CCCCCCCCOC(=O)CCCCCCCCC(=O)OCCCCCCCC |  | inactive
COCC(C)O (stereo not drawn) |  | inactive
OC1CCC(C2CCCCC2)CC1 (stereo not drawn) |  | inactive
O=C(O)c1ccccc1C(c1ccc(O)cc1)c1ccc(O)cc1 |  | inactive
CCCCCCCCCCCCc1ccccc1S(=O)(=O)O |  | inactive
NC(=O)N(O)[C@@H]1C=C[C@H](Oc2cccc(Oc3ccc(F)cc3)c2)C1 |  | inactive
C=C(C)C(=O)OCCC(F)(F)C(F)(F)C(F)(F)C(F)(F)C(F)(F)C(F)(F)F |  | inactive
c1ccc2c(c1)Cc1ccccc1-2 |  | inactive

SMILES | AC50 | outcome
COCC(C)OCC(C)O (stereo not drawn) |  | inactive
N#C[C@@H]1CC(F)(F)CN1C(=O)CNC1CC2CCC(C1)N2c1ncccn1 (stereo partly drawn) |  | inactive
CCCOC(=O)c1ccc(O)cc1 |  | inactive
CCCCC(CC)COC(=O)CCCCC(=O)OCC(CC)CCCC (stereo not drawn) |  | inactive
O=C(O)Cc1cc(I)c(Oc2cc(I)c(O)c(I)c2)c(I)c1 | 57.9 µM (active) | 
CCCCOCCO |  | inactive
COC(=O)CCCCC(=O)OC |  | inactive
CC(C)CCCCCCOC(=O)CCCCC(=O)OCCCCCCC(C)C |  | inactive
O=c1c(-c2ccc(O)cc2)coc2cc(O)ccc12 |  | inactive
CCCCCCC(=O)O |  | inactive
CC1=C(/C=C/C(C)=C/C=C/C(C)=C/C(=O)O)C(C)(C)CCC1 |  | inactive
CC#C[C@]1(O)CC[C@H]2[C@@H]3CCC4=CC(=O)CCC4=C3[C@@H](c3ccc(N(C)C)cc3)C[C@@]21C | 28.4 µM (active) | 
CC(=O)CC(C)(C)O |  | inactive
CC(C)(C)CC(C)(C)c1ccc(O)c(-n2nc3ccccc3n2)c1 |  | inactive
CCC(C)(C)C1CCC(O)CC1 (stereo not drawn) |  | inactive

What follows are compounds tested on growth arrest and DNA damage 45 (GADD45G), GADD45G (gene 10912) (assay: LTEA_HepaRG_GADD45G: Life Technologies and Expression Analysis (LTEA) Assay for growth arrest and DNA damage 45 (GADD45G) using HepaRG (AID 2283499)). Conditions: mRNA level, 48 h; actives raise or lower the signal.
Outline: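 Differentiated human HepaRG cells in serum-free induction medium were exposed for 48 h to 8 half-log concentrations up to 100 uM in 0.5% DMSO, in duplicate. GADD45G mRNA was measured by TaqMan qRT-PCR, normalised to ACTB, GAPDH and POLR2A, and fitted bidirectionally against DMSO.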

SMILES | AC50 | outcome
CC[C@H](c1ccc(O)cc1)[C@@H](CC)c1ccc(O)cc1 | 66.3 µM (active) | 
NC(=O)N1C(=O)C(C(=O)c2cc(Cl)cs2)c2cc(F)c(Cl)cc21 (stereo not drawn) | 30.4 µM (active) | 
CN1CCC[C@H]1c1cccnc1 |  | inactive
C#C[C@]1(O)CC[C@H]2[C@@H]3CCC4=CC(=O)CC[C@@H]4[C@H]3CC[C@@]21C |  | inactive
COc1ccc([N+](=O)[O-])cc1N |  | inactive
CCCCCCCCCCCCN1CCCC1=O |  | inactive
O=C(OCCOCCOC(=O)c1ccccc1)c1ccccc1 |  | inactive
Oc1cccc(O)c1 |  | inactive
CCCCCCCCOC(=O)CCCCCCCCC(=O)OCCCCCCCC |  | inactive
COCC(C)O (stereo not drawn) |  | inactive
OC1CCC(C2CCCCC2)CC1 (stereo not drawn) |  | inactive
O=C(O)c1ccccc1C(c1ccc(O)cc1)c1ccc(O)cc1 |  | inactive
CCCCCCCCCCCCc1ccccc1S(=O)(=O)O |  | inactive
NC(=O)N(O)[C@@H]1C=C[C@H](Oc2cccc(Oc3ccc(F)cc3)c2)C1 |  | inactive
C=C(C)C(=O)OCCC(F)(F)C(F)(F)C(F)(F)C(F)(F)C(F)(F)C(F)(F)F |  | inactive
c1ccc2c(c1)Cc1ccccc1-2 |  | inactive

SMILES | AC50 | outcome
COCC(C)OCC(C)O (stereo not drawn) |  | inactive
N#C[C@@H]1CC(F)(F)CN1C(=O)CNC1CC2CCC(C1)N2c1ncccn1 (stereo partly drawn) |  | inactive
CCCOC(=O)c1ccc(O)cc1 |  | inactive
CCCCC(CC)COC(=O)CCCCC(=O)OCC(CC)CCCC (stereo not drawn) |  | inactive
O=C(O)Cc1cc(I)c(Oc2cc(I)c(O)c(I)c2)c(I)c1 | 7.52 µM (active) | 
CCCCOCCO |  | inactive
COC(=O)CCCCC(=O)OC |  | inactive
CC(C)CCCCCCOC(=O)CCCCC(=O)OCCCCCCC(C)C |  | inactive
O=c1c(-c2ccc(O)cc2)coc2cc(O)ccc12 |  | inactive
CCCCCCC(=O)O |  | inactive
CC1=C(/C=C/C(C)=C/C=C/C(C)=C/C(=O)O)C(C)(C)CCC1 |  | inactive
CC#C[C@]1(O)CC[C@H]2[C@@H]3CCC4=CC(=O)CCC4=C3[C@@H](c3ccc(N(C)C)cc3)C[C@@]21C | 40.8 µM (active) | 
CC(=O)CC(C)(C)O |  | inactive
CC(C)(C)CC(C)(C)c1ccc(O)c(-n2nc3ccccc3n2)c1 |  | inactive
CCC(C)(C)C1CCC(O)CC1 (stereo not drawn) |  | inactive
